# Results filed as inconclusive are left out. A call without a number means that no potency is given here. Calls of active or inactive are those of the source. Calls come from the whole dose curve.
# Experiment: qHTS assay to identify small molecule agonists of the endoplasmic reticulum stress response signaling pathway - cell viability counter screen (AID 1159517); note: nearly all actives have a fitted effect of over 50% in size
# Settings: ESRE-bla HeLa viability, CellTiter-Glo luminescence, 5 h; series mostly up to 61 µM
# Text: U.S. Tox21 Program National Center for Advancing Translational Sciences [NCATS] NIH Chemical Genomics Center [NCGC] U.S. Environmental Protection Agency [EPA] National Institutes of Environmental Health Sciences [NIEHS] National Toxicology Program [NTP] U.S. Food and Drug Administration [FDA] Tox21 Assay Overview: Endoplasmic Reticulum (ER) plays an important role in cellular signaling, protein folding/maturation, stress response, lipid biosynthesis, calcium storage and release etc. Under stress conditions, proteins in ER misfold or unfold, and leading to the expression of ER stress responsive genes. ER stress has been associated with a variety of pathophysiological conditions such as cancer, inflammation, neurodegenerative diseases, diabetes, ischemic heart disease etc. To identify the compounds that induce ER stress response, an ER stress reporter cell line, CellSensor ESRE-bla HeLa (Life Technologies, Carlsbad, CA) containing a beta-lactamase reporter gene under control of the Endoplasmic reticulum Stress Response Element (ESRE) was used to screen Tox21 10K compound library. The cytotoxicity of the Tox21 compound library against the ESRE-bla HeLa cell line was tested in parallel by measuring cell viability using the CellTiter-Glo assay in the same wells.
# Tox21 Assay Protocol Summary: ESRE-bla HeLa cells were dispensed at 1,500 cells/6 uL of assay medium per well into black wall/clear-bottom 1536-well plates using a Multidrop Combi (ThermoFisher Scientific, Waltham, MA) dispenser. After the assay plates were incubated at 37 C and 5% CO2 for an overnight, 23 nL of compounds dissolved in DMSO, positive controls or DMSO only was transferred to the assay plate by a Pintool station (Kalypsys, San Diego, CA). The assay plates were incubated at 37 C and 5% CO2 for 5 hr. One uL of LiveBLAzer B/G FRET substrate (Life Technologies) was added using a FRD (Flying Reagent Dispenser, Aurora Discovery, San Diego, CA) and the plates were incubated at room temperature for 2 hr. Fluorescence intensity (405 nm excitation, 460 nm and 530 nm emissions) was measured using an Envision plate reader (PerkinElmer, Shelton, CT). For cytotoxicity, 4 ul/well of CellTiter-Glo reagent was added into the assay plates using an FRD. After 30 min incubation at room temperature, the luminescence intensity was measured using a ViewLux plate reader (PerkinElmer).
row,Structure (SMILES),Potency
1,Cc1ccc2c(n1)Oc1ccc(C(C)C(=O)OCC(=O)N(C)C)cc1C2 (stereo not given),inactive
2,COc1cccc2c1C(=O)c1c(O)c3c(c(O)c1C2=O)C[C@@](O)(C(=O)CO)C[C@@H]3O[C@H]1C[C@H](N)[C@H](O)[C@H](C)O1,inactive
3,O=C(c1ccccc1)c1ccccc1O,inactive
4,CCC(C)c1ccccc1O (stereo not given),inactive
5,C[Si](C)(C)O[Si](C)(C)C,inactive
6,O=C1OC2(c3cc(Br)c(O)c(Br)c3Oc3c2cc(Br)c(O)c3Br)c2c(Cl)c(Cl)c(Cl)c(Cl)c21,inactive
7,CC1=CCC(C(C)(C)O)CC1 (stereo not given),inactive
8,CN(C)C(=N)N=C(N)N,inactive
9,c1ccc2c(c1)c1cccc3ccc4cccc2c4c31,inactive
10,O=P(O)(O)O,inactive
11,O=C(c1ccccc1)c1ccc(O)cc1O,inactive
12,Oc1ccc(O)cc1,inactive
13,COC(=O)Nc1nc2ccc(S(=O)c3ccccc3)cc2[nH]1 (stereo not given),inactive
14,COc1ccc(C(=O)CC(=O)c2ccc(C(C)(C)C)cc2)cc1,inactive
15,COc1ccccc1/C=C/C=O,inactive
16,CCCc1c(OCCCCc2nn[nH]n2)ccc(C(C)=O)c1O,inactive
17,COc1ccc(OC)c(C(O)CNC(=O)CN)c1 (stereo not given),inactive
18,CC(C)Oc1ccc2c(=O)c(-c3ccccc3)coc2c1,inactive
19,Nc1ccc(S(=O)(=O)Nc2cnc3ccccc3n2)cc1,inactive
20,COC(C)COC(C)COC(C)CO (stereo not given),inactive

row,Structure (SMILES),Potency
1,O=CCc1ccccc1,inactive
2,CCC(C)(O)CCCC(C)C (stereo not given),inactive
3,CN(C)c1nc(N(C)C)nc(N(C)C)n1,inactive
4,C[C@]12CCC(=O)C=C1CC[C@@H]1[C@@H]2C(=O)C[C@@]2(C)[C@H]1CC[C@]2(O)C(=O)CO,inactive
5,CN1C(C(=O)Nc2ccccn2)=C(O)c2ccccc2S1(=O)=O,inactive
6,c1ccc2c(c1)Oc1ccccc1S2,inactive
7,Brc1cc(Oc2cc(Br)c(Br)c(Br)c2Br)c(Br)c(Br)c1Br,inactive
8,CCCC(=O)O,inactive
9,OCCO,inactive
10,COC(=O)CCC(=O)OC,inactive
11,C/C=C/C(=O)O,inactive
12,Nc1ccccc1N,inactive
13,C=C(C)C1CC=C(C)CC1 (stereo not given),inactive
14,c1cc(N(CC2CO2)CC2CO2)ccc1OCC1CO1 (stereo not given),inactive
15,OC[C@H]1O[C@@H]2O[C@H]3[C@H](O)[C@@H](O)[C@@H](O[C@H]4[C@H](O)[C@@H](O)[C@@H](O[C@H]5[C@H](O)[C@@H](O)[C@@H](O[C@H]6[C@H](O)[C@@H](O)[C@@H](O[C@H]7[C@H](O)[C@@H](O)[C@@H](O[C@H]8[C@H](O)[C@@H](O)[C@@H](O[C@H]1[C@H](O)[C@H]2O)O[C@@H]8CO)O[C@@H]7CO)O[C@@H]6CO)O[C@@H]5CO)O[C@@H]4CO)O[C@@H]3CO,inactive
16,Cc1cccc(C(=O)O)c1,inactive
17,COC(=O)C1=C(C)NC(C)=C(C(=O)OCCN(C)Cc2ccccc2)C1c1cccc([N+](=O)[O-])c1 (stereo not given),inactive
18,C=CC(C)(CCC=C(C)C)OC(C)=O (stereo not given),inactive
19,CCCCOCCOCCO,inactive
20,CC(=O)CC/C=C(\C)CCC=C(C)C,inactive
